Here are results for eight compounds from PubChem BioAssay (Tox21).

Results filed as inconclusive are left out. A structure can be active in one record and inactive in another. Activity calls are given as the source filed them. Unless noted, calls come from the whole dose curve.

In test [1] the target is Peroxisome proliferator-activated receptor delta (Homo sapiens) (UniProt Q03181). Briefly: qHTS assay to identify small molecule agonists of the peroxisome proliferator-activated receptor delta (PPARd) signaling pathway (AID 743212). In outline:
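GeneBLAzer UAS-bla HEK293H cells carrying a PPARδ construct were exposed to compounds at 37 °C. Beta-lactamase activity was read by FRET fluorescence after 2 h at room temperature with LiveBLAzer B/G substrate.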
A general note: qHTS replaces the single test concentration by a dilution series.

Test [2] can be described thus: qHTS assay to identify small molecule antagonists of the peroxisome proliferator-activated receptor delta (PPARd) signaling pathway - cell viability counter screen (AID 743213; active = well fitted curve in the direction sought with a large enough effect in the repeat runs; an effect the other way counts as inactive or inconclusive; note: nearly all actives have a fitted effect of over 50% in size). In outline:
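Agonist-stimulated (L165041, 300 nM final) HEK293H PPARd UAS-bla cells are exposed to compounds for 17 h at 37 C, and ATP-based luminescence (CellTiter-Glo) from the same wells reports cytotoxicity.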

Test [3] deals with Peroxisome proliferator-activated receptor delta (Homo sapiens) (UniProt Q03181). Kind of test: qHTS assay to identify small molecule antagonists of the peroxisome proliferator-activated receptor delta (PPARd) signaling pathway (AID 743215; active = well fitted inhibition curve with a large enough effect in the signal ratio in the repeat runs, not every such curve was filed as active; the % refers to the signal ratio; note: series mostly up to about 62 µM). In short, it runs like this: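 PPARd UAS-bla HEK293H cells were pre-incubated 5 h at 37 C, then given test compounds in DMSO plus agonist L165041 (300 nM final). After 17 h at 37 C, beta-lactamase FRET substrate was added; fluorescence read after 2 h at room temperature.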
Chain of Peroxisome proliferator-activated receptor delta (Homo sapiens) (Q03181 whole entry, looked up): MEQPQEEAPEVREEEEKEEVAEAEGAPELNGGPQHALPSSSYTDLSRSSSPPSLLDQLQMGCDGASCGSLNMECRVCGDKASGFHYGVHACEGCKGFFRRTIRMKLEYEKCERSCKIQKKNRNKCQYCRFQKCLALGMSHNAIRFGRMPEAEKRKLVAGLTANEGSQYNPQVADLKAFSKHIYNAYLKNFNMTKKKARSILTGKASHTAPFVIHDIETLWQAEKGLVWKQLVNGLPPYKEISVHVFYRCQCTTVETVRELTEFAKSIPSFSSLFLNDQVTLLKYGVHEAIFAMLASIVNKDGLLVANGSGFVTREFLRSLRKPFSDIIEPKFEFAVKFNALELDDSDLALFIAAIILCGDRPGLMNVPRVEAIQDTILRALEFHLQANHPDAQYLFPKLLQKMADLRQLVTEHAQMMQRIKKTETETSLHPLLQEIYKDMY

Test [4] deals with Bile acid receptor (Homo sapiens) (UniProt Q96RI1). Kind of test: qHTS assay to identify small molecule antagonists of the farnesoid-X-receptor (FXR) signaling pathway (AID 743217; active = well fitted inhibition curve with a large enough effect in the signal ratio in the repeat runs, not every such curve was filed as active; the % refers to the signal ratio). In outline: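 FXR-UAS-bla HEK 293T cells pre-incubated 5 h at 37 °C, then exposed to compounds with chenodeoxycholic acid (50 uM final) for 16 h at 37 °C. Beta-lactamase reporter read by LiveBLAzer B/G FRET substrate fluorescence after 2 h at room temperature.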
Chain of Bile acid receptor (Homo sapiens) (Q96RI1 whole entry, looked up): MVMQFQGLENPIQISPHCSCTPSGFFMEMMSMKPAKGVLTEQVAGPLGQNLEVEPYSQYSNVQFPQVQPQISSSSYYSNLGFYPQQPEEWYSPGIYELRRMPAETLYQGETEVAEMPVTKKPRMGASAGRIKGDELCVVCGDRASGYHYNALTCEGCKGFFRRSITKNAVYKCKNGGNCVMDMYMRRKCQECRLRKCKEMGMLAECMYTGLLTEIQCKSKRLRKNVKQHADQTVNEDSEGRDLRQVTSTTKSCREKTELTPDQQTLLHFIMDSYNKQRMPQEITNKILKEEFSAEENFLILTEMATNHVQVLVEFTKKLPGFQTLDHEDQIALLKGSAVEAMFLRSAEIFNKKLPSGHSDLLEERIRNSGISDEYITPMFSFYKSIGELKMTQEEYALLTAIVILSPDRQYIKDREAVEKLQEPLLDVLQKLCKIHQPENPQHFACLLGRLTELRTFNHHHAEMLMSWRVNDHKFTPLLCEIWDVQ

A short description of test [5]: qHTS assay to identify small molecule agonists of the farnesoid-X-receptor (FXR) signaling pathway - cell viability counter screen (AID 743218; active = well fitted curve in the direction sought with a large enough effect in the repeat runs; an effect the other way counts as inactive or inconclusive; note: nearly all actives have a fitted effect of over 45% in size). In short, it runs like this:
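FXR-UAS-bla HEK 293T cells, plated 5 h at 37 C, were exposed to compounds for 16 h at 37 C. CellTiter-Glo was then added to the same wells as the bla readout; luminescence read after 30 min at room temperature.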

The target in test [6] is Bile acid receptor (Homo sapiens) (UniProt Q96RI1). Kind of test: qHTS assay to identify small molecule agonists of the farnesoid-X-receptor (FXR) signaling pathway (AID 743220; active = well fitted activation curve with a large enough effect in the signal ratio in the repeat runs, not every such curve was filed as active; the % refers to the signal ratio). In outline:
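Beta-lactamase reporter under UAS control in GeneBLAzer FXR HEK 293T cells (5000/well) measured with LiveBLAzer FRET substrate after 2 h at room temperature. Compound exposure lasted 16 h at 37C.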

Test [7] is described as follows: qHTS assay to identify small molecule antagonists of the farnesoid-X-receptor (FXR) signaling pathway - cell viability counter screen (AID 743221; active = well fitted cell-killing curve with a large enough effect in the repeat runs, not every such curve was filed as active; note: nearly all actives have a fitted effect of over 50% in size). In outline:
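Cytotoxicity is taken from ATP luminescence (CellTiter-Glo, 30 min, room temperature) in FXR-bla HEK 293T cells previously incubated 16 h at 37 C with compound and chenodeoxycholic acid at 50 uM final.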

Test [8] has as its target Vitamin D3 receptor (Homo sapiens) (UniProt P11473). Kind of test: qHTS assay to identify small molecule agonists of the vitamin D receptor (VDR) signaling pathway (AID 743222). In outline: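 VDR-bla cells were plated 4 h at 37C/5% CO2, then exposed to compounds in DMSO for 16 h. After LiveBLAzer B/G FRET substrate addition and 2 h at room temperature, beta-lactamase reporter fluorescence was read.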

The target is the same in test [9]. Kind of test: qHTS assay to identify small molecule antagonists of the vitamin D receptor (VDR) signaling pathway (AID 743223; active = well fitted inhibition curve with a large enough effect in the signal ratio in the repeat runs, not every such curve was filed as active; the % refers to the signal ratio). In outline: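 Quantitative HTS in VDR-bla reporter cells stimulated with 1alpha,25-dihydroxyvitamin D3, 3 nM final. Compound exposure 16 h, 37C, 5% CO2. Read-out: beta-lactamase FRET substrate fluorescence, 2 h RT.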
Test [10] is described as follows: qHTS assay to identify small molecule agonists of the vitamin D receptor (VDR) signaling pathway - cell viability counter screen (AID 743224; active = well fitted curve in the direction sought with a large enough effect in the repeat runs; an effect the other way counts as inactive or inconclusive; note: series mostly up to about 63 µM; nearly all actives have a fitted effect of over 50% in size). In short, it runs like this:
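VDR-bla cells were preincubated 4 h at 37C/5% CO2, then exposed to compounds for 16 h. After the 2 h room-temperature bla FRET read, CellTiter-Glo was added to the same wells and luminescence read after 30 min.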

Test [11] can be described thus: qHTS assay to identify small molecule antagonists of the vitamin D receptor (VDR) signaling pathway - cell viability counter screen (AID 743225; active = well fitted curve in the direction sought with a large enough effect in the repeat runs; an effect the other way counts as inactive or inconclusive; note: nearly all actives have a fitted effect of over 50% in size). In outline:
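Same-well multiplex: following 16 h treatment of HEK 293T cells carrying a UAS-driven beta-lactamase reporter with compound and agonist (3 nM final), and a 2 h FRET substrate step, CellTiter-Glo was added and luminescence read after 30 min.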

Test [12] in a line: qHTS assay to identify small molecule agonists of the NFkB signaling pathway (AID 1159509; active = well fitted curve in the direction sought with a large enough effect in the signal ratio in the repeat runs, not every such curve was filed as active; the % refers to the signal ratio; note: series mostly up to about 61 µM). In short, it runs like this:
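NFkB-bla ME-180 cells carry a beta-lactamase reporter under an NF-kB response element. They were plated overnight, then exposed to compounds for 5 h at 37 C. Read-out is LiveBLAzer FRET after 1.5 hr at room temperature (405 nm excitation; 460/530 nm emission).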

Test [13] is described as follows: qHTS assay to identify small molecule agonists of the NFkB signaling pathway - cell viability counter screen (AID 1159515). Note: series mostly up to about 61 µM; nearly all actives have a fitted effect of over 55% in size. In outline: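 NFkB-bla ME-180 cells, 2,000/well, were plated overnight at 37 C, 5% CO2, then exposed to compounds in DMSO for 5 hr. After the bla FRET read, CellTiter-Glo was added to the same wells; luminescence was read after 30 min at room temperature.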

A short description of test [14]: qHTS assay to identify small molecule agonists of the endoplasmic reticulum stress response signaling pathway (AID 1159516; active = well fitted activation curve with a large enough effect in the signal ratio in the repeat runs, not every such curve was filed as active; the % refers to the signal ratio). In outline:
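CellSensor ESRE-bla HeLa cells, carrying a beta-lactamase reporter driven by the ER stress response element, were plated overnight and exposed to compounds for 5 hr at 37 C. Reporter activity was read as FRET substrate fluorescence after 2 hr at room temperature.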

A short description of test [15]: qHTS assay to identify small molecule agonists of the endoplasmic reticulum stress response signaling pathway - cell viability counter screen (AID 1159517). In short, it runs like this: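 ESRE-bla HeLa cells, 1,500 per well, seeded overnight then treated with compounds for 5 hr at 37 C. After the beta-lactamase read, viability in the same wells is measured by CellTiter-Glo luminescence after 30 min at room temperature.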

A short description of test [16]: qHTS assay to identify small molecule antagonists of the retinoid-related orphan receptor gamma (ROR-gamma) signaling pathway - cell viability counter screen (AID 1159520; active = well fitted curve in the direction sought with a large enough effect in the repeat runs; an effect the other way counts as inactive or inconclusive; note: nearly all actives have a fitted effect of over 50% in size). In outline: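 Tet-on ROR gamma CHO cells were given compounds for 2 hr, then doxycycline hyclate at 1 uM final, and incubated 16 hr at 37 C. Viability was measured as ATP content by CellTiter-Glo luminescence.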

Test [17] concerns the target Nuclear receptor ROR-gamma (Homo sapiens) (UniProt P51449). Briefly: qHTS assay to identify small molecule antagonists of the retinoid-related orphan receptor gamma (ROR-gamma) signaling pathway (AID 1159521; active = well fitted curve in the direction sought with a large enough effect in the repeat runs; an effect the other way counts as inactive or inconclusive; note: nearly all actives have a fitted effect of over 50% in size; note: potency is the fitted concentration of half-maximal effect). In short, it runs like this:
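Inducible-expression reporter assay: doxycycline (1 uM final) switched on RORγ in CHO cells bearing a ROR response element-luciferase construct, with test compounds present from 2 h beforehand. Decreased luminescence after 16 h defined antagonist activity.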

Test [18] can be described thus: qHTS assay to identify small molecule agonists of the AP-1 signaling pathway - cell viability counter screen (AID 1159525). Note: nearly all actives have a fitted effect of over 55% in size. In short, it runs like this:
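AP-1-bla ME-180 cells in Opti-MEM with 0.5% dialyzed FBS, compound exposure 5 h at 37 C in 15-point titration. Viability read in the same wells as ATP content by CellTiter-Glo luminescence, normalised to tetra-n-octylammonium bromide and DMSO controls.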

The nature of test [19]: qHTS assay to identify small molecule agonists of the AP-1 signaling pathway (AID 1159526).
Test [20] concerns the target Retinoic acid receptor RXR-alpha (Homo sapiens) (UniProt P19793). Briefly: qHTS assay to identify small molecule agonists of the RXR signaling pathway (AID 1159527). Note: nearly all actives have a fitted effect of over 35% in size. In outline:
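Compounds in DMSO were added to RXR-alpha-UAS-bla HEK 293T cells kept in 2% charcoal-stripped serum, and incubated 16 hr at 37 C with 5% CO2. Reporter signal came from a 2 hr B/G FRET substrate step.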

Chain of Vitamin D3 receptor (Homo sapiens) (P11473 whole entry, looked up): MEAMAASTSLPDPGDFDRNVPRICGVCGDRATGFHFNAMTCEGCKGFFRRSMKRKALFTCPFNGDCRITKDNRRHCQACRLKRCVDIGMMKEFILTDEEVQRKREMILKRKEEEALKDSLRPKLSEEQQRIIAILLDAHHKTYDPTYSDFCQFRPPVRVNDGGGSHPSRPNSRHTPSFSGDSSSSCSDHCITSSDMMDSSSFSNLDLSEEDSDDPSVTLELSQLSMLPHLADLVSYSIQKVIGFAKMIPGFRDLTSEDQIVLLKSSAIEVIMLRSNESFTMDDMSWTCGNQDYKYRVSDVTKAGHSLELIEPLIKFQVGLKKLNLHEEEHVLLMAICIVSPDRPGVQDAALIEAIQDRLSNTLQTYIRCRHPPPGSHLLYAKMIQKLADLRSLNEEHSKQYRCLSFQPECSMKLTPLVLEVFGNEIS
Chain of Retinoic acid receptor RXR-alpha (Homo sapiens) (P19793 whole entry, looked up): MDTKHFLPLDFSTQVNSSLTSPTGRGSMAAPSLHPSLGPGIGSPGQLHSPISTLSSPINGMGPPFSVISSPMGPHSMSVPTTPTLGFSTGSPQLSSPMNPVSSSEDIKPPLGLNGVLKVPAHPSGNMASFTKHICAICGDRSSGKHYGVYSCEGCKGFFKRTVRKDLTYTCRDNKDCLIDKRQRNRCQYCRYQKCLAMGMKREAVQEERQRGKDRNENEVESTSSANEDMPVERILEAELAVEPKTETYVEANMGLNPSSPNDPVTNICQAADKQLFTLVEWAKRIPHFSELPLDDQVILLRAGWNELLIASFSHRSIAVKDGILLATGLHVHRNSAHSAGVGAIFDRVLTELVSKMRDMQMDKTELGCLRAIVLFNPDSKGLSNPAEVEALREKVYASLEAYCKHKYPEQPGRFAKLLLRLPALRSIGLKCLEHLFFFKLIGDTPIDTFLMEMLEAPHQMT

As for `O=C=NCCCCCCN=C=O`, the outcome in test [1], in test [2], in [4], in test [6], in [8] and in test [9] was inactive. The outcome in test [11], in [12], in [13], in test [14], in test [15] and in [19] was inactive. The Potency entry in test [3], in test [5], in test [7], in test [10], in test [16] and in test [18] was “inactive” each time. Moreover, the Potency result in test [20] is “inactive”. Besides, the Potency in test [17] is 26.7 µM (active) and inactive.
In the case of `CC(C)CC(=O)CC(C)C`, the result in test [2], in test [8], in test [9], in test [11], in test [12] and in test [13] was inactive. The call in test [14], in [15] and in test [19] was inactive. For the same compound, the Potency result in [5], in [10], in test [16], in test [17], in test [18] and in test [20] was “inactive” each time.
As for `C[Si](O[Si](C)(C)C)O[Si](C)(C)C`, the call in test [1], in test [2], in test [4], in [6], in test [8] and in test [9] was inactive. Moreover, the compound was classed as inactive in [11], in test [12], in [13], in test [14], in [15] and in test [19]. Besides, the Potency result in test [5], in test [7], in test [10], in test [16], in test [17] and in test [18] was “inactive” throughout. Besides, the Potency entry in [20] is “inactive”.
For `COCCCOc1ccnc(CS(=O)c2nc3ccccc3[nH]2)c1C` (stereo not drawn), the compound was called inactive in [2], in test [12], in test [13], in test [14], in test [15] and in [19]. The Potency entry in [5], in test [7], in [10], in test [16], in test [17] and in [18] was “inactive” in each case. For the same compound, in test [20], the Potency entry was “inactive”.
As to `Cc1cc(C)c(C)cc1C`, the result in test [1], in [2], in test [4], in test [6], in test [8] and in [11] was inactive. Besides, the compound was called inactive in [12], in [13], in [14], in test [15] and in [19]. Also, the Potency entry in test [3], in test [5], in test [7], in [16], in test [17] and in [18] was “inactive” throughout. Also, the Potency result in test [20] is “inactive”.
As to `O=C(O)c1ccc(C(=O)O)cc1`, the outcome in [1], in [2], in test [8], in test [9], in test [12] and in test [13] was inactive. Besides, the call in test [14], in test [15] and in test [19] was inactive. The Potency result in test [5], in test [7], in test [10], in test [16], in test [17] and in test [18] was “inactive” throughout.
Regarding `O=C(O)c1cc(O)c(O)c(O)c1`, the result in test [1], in test [2], in test [8], in test [9], in [11] and in test [12] was inactive. The outcome in test [13], in test [14], in [15] and in [19] was inactive. The Potency result in test [3], in [5], in test [7], in test [16], in test [17] and in [18] was “inactive” in each case. In test [20], the Potency entry was “inactive”.
For the compound `FC(F)(F)c1ccc(Cl)c(Cl)c1`, the call in [1], in test [2], in test [8], in [11], in test [12] and in test [13] was inactive. Besides, the compound was called inactive in test [14], in test [15] and in test [19]. For the same compound, the Potency entry in [5], in test [7], in test [10], in test [16], in test [17] and in [18] was “inactive” in each case. Further, the Potency result in test [20] was “inactive”.
